# Test results from the supplement of paper PMC7156485.
# ± gives the standard deviation of the averaged measurements.
# Test system: HCC1569
# Assay: cell number relative to DMSO (% of DMSO); higher = more cells (less growth inhibition / toxicity)
# Settings: concentration: 10 µM; 24 h
# In short: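 Compounds were applied at 10 µM for 24 h at 37 °C, in triplicate, to HCC1569 and TDF cells. The cells were then fixed and stained for H1.0, and nuclei were counterstained with DAPI. Nuclear H1.0 intensity or cell number is reported relative to the plate control as a percent, taking the median of replicates. Smoothing for positional effects was applied to HCC1569 values only.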
# 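Further: TDF denotes transformed human dermal fibroblasts of mesenchymal origin.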
row,Structure (SMILES),cell number
1,CCCCCC(O)C=CC1C=CC(=O)C1CC=CCCCC(=O)O (stereo not given) [Prostaglandin A2],103
2,CNNCc1ccc(C(=O)NC(C)C)cc1 [Procarbazine],102
3,COc1cccc(-c2cn(-c3ccc(CCN4CCC(O)CC4)cc3)c3ncnc(N)c23)c1,45.9
4,CC(C)C(CO)Nc1nc(Nc2ccc(C(=O)O)c(Cl)c2)c2ncn(C(C)C)c2n1 (stereo not given) [Purvalanol B],101
5,COC(=O)C1=C(C)NC(C)=C([N+](=O)[O-])C1c1ccccc1C(F)(F)F (racemic),99
6,Cl.Nc1nc2ccc(OC(F)(F)F)cc2s1 [Riluzole.HCl],101
7,COc1ccc2cc3[n+](cc2c1OC)CCc1cc2c(cc1-3)OCO2.Cl,99.4
8,COc1ccc(Cl)cc1NC(=O)Nc1cc(C)nc2ccccc12 [N-(5-Chloro-2-methoxyphenyl)-N'-(2-methyl-4-quinolinyl)urea],90
9,"C=C1CCC(O)CC1=CC=C1CCCC2(C)C1CCC2C(C)CCC(O)C(C)(C)O [24(R),25-Dihydroxyvitamin D3]",105
10,O=c1oc2c(O)c(O)cc3c(=O)oc4c(O)c(O)cc1c4c23 [Ellagic acid],102
11,COc1cc2nc(N(C)CCCNC(=O)C3CCCO3)nc(N)c2cc1OC (stereo not given) [Alfuzosin],99.7
12,CC(=O)NCCc1ccc(O)c(O)c1 [N-Acetyldopamine monohydrate],101
13,COC(=O)C1C(O)CCC2CN3CCc4c([nH]c5ccccc45)C3CC21.Cl (stereo not given) [Yohimbine hydrochloride],99.8
14,Cl.NC(N)=NC(=O)Cc1c(Cl)cccc1Cl [Guanfacine.HCl],101
15,COC(=O)[C@@H](N)CSCC=C(C)CCC=C(C)CCC=C(C)C [S-Farnesyl-L-cysteine methylester],106
16,CCCCCCCCCCCC=CCCCCCC(=O)O [7(Z)-Nonadecenoic acid],97.8
17,CCOC(=O)CN1C(=O)c2ccc3c4c(ccc(c24)C1=O)C(=O)N(CC(=O)OCC)C3=O,104
18,NS(=O)(=O)c1cc(C(=O)O)c(NCc2ccco2)cc1Cl [Furosemide],101 ± 1.2
19,COc1cc(C2CC(=O)c3c(O)cc(O)cc3O2)ccc1O (stereo not given) [Homoeriodictyol],97.9
20,COc1cc2c(N3CCN(C(=O)Nc4ccc(OC(C)C)cc4)CC3)ncnc2cc1OCCCN1CCCCC1 [Tandutinib],101

row,Structure (SMILES),cell number
1,CN(C)CCCOC1C(C(O)CO)OC2OC(C)(C)OC21.Cl (stereo not given) [Amiprilose hydrochloride],101
2,Cc1cc(C(=O)Nc2cccc(C(=O)Nc3cccc(C(F)(F)F)c3)c2)on1,100
3,CCOc1ccc2ccc(=O)oc2c1 [7-ethoxy-2H-chromen-2-one],99.7
4,N#Cc1c(N(CC(=O)[O-])CC(=O)[O-])sc(C(=O)[O-])c1CC(=O)[O-].[Sr+2].[Sr+2],100
5,C=C1C(=O)OC2C1CCC(C)=CCCC1(C)OC21 (stereo not given) [Parthenolide],65.2 ± 7.3
6,CN(C)[C@@H]1CCc2[nH]c3ccc(NC(=O)c4ccc(F)cc4)cc3c2C1.Cl,99.2
7,COc1cccc2c1C(=O)c1c(O)c3c(c(O)c1C2=O)CC(O)(C(C)=O)CC3OC1CC(N)C(O)C(C)O1 (stereo not given) [Daunorubicin],53.3 ± 2.3
8,NC/C=C\C(=O)O [cis-4-Aminocrotonic acid],105
9,COC(=O)N=NC=C1C=[N+]([O-])c2ccccc2N1O [Carbadox],104
10,COCCOC(=O)C1=C(C)NC(C)=C(C(=O)OC(C)C)C1c1cccc([N+](=O)[O-])c1 (stereo not given) [Nimodipine],100 ± 2.9
11,COc1ccc(C2(C#N)CCC(C(=O)O)CC2)cc1OC1CCCC1 (stereo not given),105
12,CCCCCCCCCCCCCCC(C(=O)O)=C(C)C(=O)O [Chaetomellic acid A],102
13,C[N+](C)(C)C(Cc1c[nH]c(=S)[nH]1)C(=O)[O-] (stereo not given) [Ergothioneine],100
14,CCc1[nH]c(-c2ccc(OC)cc2)nc1-c1ccncc1,98.5
15,N#Cc1cc2nc([O-])c([O-])nc2cc1[N+](=O)[O-].[Na+].[Na+] [CNQX disodium],99.5
16,CCC(=O)N1CCN(C(=O)c2ccccc2)CC1,106
17,"CC(CC(c1ccccc1)c1ccccc1)NC(C)(C)C.Cl (stereo not given) [N-(tert-butyl)-4,4-diphenyl-2-butanamine hydrochloride]",97.9
18,CCCCC#Cc1nc(N)c2ncn(C3OC(C(=O)NCC)C(O)C3O)c2n1 (stereo not given),93.3
19,CC(Cc1ccccc1)(NC(=O)CN)c1ccccc1.Cl (stereo not given),97.7
20,COc1ccc(CNC(=O)c2sc3nc(C)cc(C)c3c2N)cc1,100
